MARV entry inh: blocks Marburg virus binding to or entry into cells; Marburg virus pseudotyped entry inhibition, cell reporter; Potency, µM (series often up to 37.8 µM), for inactives: at the highest dose activity change, negative = inhibition, most hits filed as inhibitors; 300,000 compounds, 1.8% hits; AID 540276; calls by dose curve; tested in HEK293 cells; also: potency is read from the fitted curve at half-maximal effect; % is scaled to controls: 0 for no effect and ±100 for the full control effect
HCMV inh: inhibitors of human cytomegalovirus; HFF cells, HCMV-luciferase reporter, 72 h; stronger effect = lower value; activity change, negative = inhibition, % at 57.5 µM; 410,000 compounds, 4.5% hits; AID 1259415; in the data active = activity change below about -60%; inconclusive = no clear call, values can overlap the other calls; inactive = above about -39%; also: % is scaled to controls: 0 for no effect and ±100 for the full control effect
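After 16 h attachment at 37C, HFF cells received test compound and HCMV-luciferase (1 PFU/cell); reporter luminescence read 72 h later, data normalized against buffer-only and known inhibitor Salinomycin.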
Lassa entry inh: Lassa virus entry inhibition | Potency, µM (highest dose often 37.9 µM), for the others: at the highest dose activity change, negative = inhibition, actives largely listed as inhibitors | Lassa virus pseudotype entry inhibition, cell reporter | 300,000 compounds, 1.2% hits; calls by dose curve; tested in HEK293 cells; also: potency is read from the fitted curve at half-maximal effect; % is scaled to controls: 0 for no effect and ±100 for the full control effect; nearly all actives have a fitted effect of over 50% in size
FMDV inh: blocks foot and mouth disease virus; 410,000 compounds, 1.2% hits; Potency, µM (top dose mostly 57.9 µM), without a hit: at the top dose activity change, negative = inhibition, actives largely listed as inhibitors; FMDV antiviral cell-based qHTS; calls by dose curve; tested in HEK293T cells; also: read-out not given here; potency is read from the fitted curve at half-maximal effect; % is scaled to controls: 0 for no effect and ±100 for the full control effect; nearly all actives have a fitted effect of over 45% in size
SARS PLpro yeast: inhibitors of SARS-CoV papain-like protease in yeast; Potency, µM (series often up to 32.9 µM), for inactives: at the top dose activity, positive = growth rescue, actives largely listed as activators; 330,000 compounds, 0.19% hits; S. cerevisiae expressing SARS-CoV PLpro, growth rescue; calls by dose curve; also: potency is read from the fitted curve at half-maximal effect; 0% is about no effect; nearly all actives have a fitted effect of over 55% in size
HCV inhibitor: HCV inhibition; AID 651820; 340,000 compounds, 3.4% hits; Huh7.5.1 HCVcc-Cre infection, luciferase reporter, 44 h; Potency, µM (titrated, usually from 41.8 µM), inactives show at the top dose activity change, negative = inhibition, actives largely listed as inhibitors; active = well fitted inhibition curve with a large enough effect; inconclusive = small, poorly fitted or top-dose-only effect, or another doubt; inactive = no such curve, though single readings can be large or run the other way; also: potency is read from the fitted curve at half-maximal effect; % is scaled to controls: 0 for no effect and ±100 for the full control effect
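HCVcc-Cre virus at an moi near 0.5 was added right after compound to cells cultured 4 h from seeding (1,000 cells/well). Luciferase activity was determined 44 h later, 15 min after substrate addition at RT.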
Numbers without * were called inactive; ? = inconclusive; . = not tested or not shown; ! = not confirmed by another sample; [ ] = remark or other dose. This is a sample that favours compounds with a hit; in the whole collection about 8% have one here.

SMILES	MARV entry inh	HCMV inh	Lassa entry inh	FMDV inh	SARS PLpro yeast	HCV inhibitor
Cc1[nH]n(-c2ccccc2)c(=O)c1N=Nc1ccccc1O	?	-99*	?	5%	-4%	4.5µM*
COc1cc(/C=C(\C#N)c2nc3ccccc3[nH]2)ccc1Oc1ccc([N+](=O)[O-])cn1	?	3	-6%	13%	1%	0.89µM*
C=C1C(=O)O[C@H]2C1CC[C@@](C)(O)C13C=CC(C)(C21)C1(C3)C(=O)O[C@@H]2C3C(C)=CCC3[C@](C)(O)C[C@H](OC(C)=O)C21 (stereo not given in full)	-45%	-90*	?	-24%	1%	1%
O=C(Cn1ncc2c(=O)oc3ccccc3c21)NCc1ccc(Cl)cc1	1%[46.1 µM]	4	24%[46.1 µM]	-2%	.	.
COC(=O)c1c(C)nn(-c2ccc(F)cc2)c1-n1cccc1	6%[46.1 µM]	?	-24%[46.1 µM]	5%	.	.
C/C(=N\NC(=O)c1ccccc1OCCOc1ccccc1)c1ccccc1F	11µM*	10	?	-21%	1%	?
Cc1ccc(CNC(=O)c2oc3ccc(S(=O)(=O)N4CCCC(C)C4)cc3c2C)cc1 (stereo not given)	?	-13	?	?	.	.
COc1ccccc1CC(=O)Nc1ccc2nc(Nc3cccc(C(F)(F)F)c3)cc(C)c2c1	.	-67*	?	?	.	.
CC(C)C[C@@H](CO)N1CCN(CC(C)C)CCC1=O	.	-24	.	-24%	0%	9%
COCC(=O)Nc1cc(C(=O)N2CCCC2c2nccs2)c2c(c1)nc(-c1ccncc1)n2C (stereo not given)	.	.	.	-5%	.	.
COc1ccc(-n2c(C)cc(C3=NNC(=NC4CC4)SC3)c2C)cc1	?	-71*	?	-37%	-2%	?
C=CCn1c(/N=C/c2ccc(OC)cc2)nc2ccccc21	.	.	.	22%	-1%	12%
CCOC(=O)c1cc2c(=O)n3ccccc3nc2n(C(C)C)c1=NC(=O)c1c(-c2c(F)cccc2Cl)noc1C	?	-90*!	?	-16%	12%	2µM*
O=C(CSc1nnc(-c2ccc(F)cc2)o1)N1CCCc2ccccc21	-1%[46.1 µM]	-14	-1%[46.1 µM]	2%	.	.
CCCc1cc(-c2n[nH]c(=S)n2C(C)c2ccccc2)cs1 (stereo not given)	?	-35	-23%	0%	22µM*	5%
Fc1ccc(Nc2nc(SCc3ccccc3F)nc3ccccc23)cc1	.	-86*	4%[46.1 µM]	-27%	.	.
COc1ccc(NC(=O)Cc2c(C(=O)O)[nH]c3ccccc23)cc1OC	-17%[46.1 µM]	15	26%[46.1 µM]	-9%	.	.
COc1ccccc1/C=C/c1nc(C#N)c(NCCc2ccccc2)o1	3%[46.1 µM]	-7	9%[46.1 µM]	-6%	.	.
COc1ccc2sc(-c3ccc(SC)cc3)c(-c3ccc(O)cc3)c2c1	.	-7	.	-25%	3%	13µM*
Cc1ccc(C)n1-c1nn(S(=O)(=O)c2cccc3cccnc23)c2cccc(F)c12	?	-10	-17%	-1%	-4%	-2%
COc1cc(NC(=O)c2ccc(Cl)cc2)c2ncccc2c1	.	34	.	-24%	-1%	?
CCc1cnc2c(c1SC(C(C)=O)C(=O)N(C)C)c(=O)n(C)c(=O)n2C (stereo not given)	.	-24	0%[46.1 µM]	-17%	.	.
O=C(NCc1nnc(SCc2ccc(C(F)(F)F)cc2)n1-c1ccccc1)C12CC3CC(CC(C3)C1)C2	11µM*	-19	?	?	-15%	?
O=C(N/N=C\c1ccc([N+](=O)[O-])o1)c1cncc(Br)c1	?	-83*	?	?	0%	22µM*
COc1ccc(NC(=O)C(=O)NCCc2ccccc2)cc1OC	4%[46.1 µM]	-64*	18%[46.1 µM]	-16%	.	.
Cc1c(C(=O)C(=O)N2c3ccccc3CC2C)c2ccccc2n1C (stereo not given)	?	-64*	?	3%	-7%	-29%
CCN(CC)c1ccc(/C=C/c2cc(-c3ccccc3)c3ccccc3n2)cc1	.	-38	.	-35%	-1%	14µM*
O=P(c1ccccc1)(c1ccccc1)c1cc(Br)cc(Br)c1OCCO	13µM*	.	-4%[46.1 µM]	-20%	1%	-21%
COc1ccc(-n2ccnc2SCC(=O)Nc2ccc(F)cc2F)cc1	.	-91*	-22%[46.1 µM]	-22%	.	.

Assay outcomes: PubChem, National Center for Advancing Translational Sciences (NCATS)
